Data from PubChem BioAssay (NCI).
Compounds without any hit were thinned out: in the full panel of roughly 83,000, 20% have a hit.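 Cell lines were cultured in 96-well plates, exposed to a single compound concentration, and assessed for percent growth 48 hours later.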 Values without a mark were called inactive. Active and inactive are the calls of the source. Rule for the calls: active = growth percent below 10; inactive = the rest.

Experiments:
Experiment in all cases: NCI-60 one-dose screen, 48 h (100 = growth as untreated, 0 = no growth, -100 = all killed)
Conditions in all cases: 10 µM unless noted
HCT-15 colon = test system: HCT-15 colon
HT29 colon = test system: HT29 colon
SNB-75 CNS = test system: SNB-75 CNS
SNB-19 CNS = test system: SNB-19 CNS
U251 CNS = test system: U251 CNS
PC-3 prostate = test system: PC-3 prostate
SK-MEL-5 melanoma = test system: SK-MEL-5 melanoma
UACC-62 melanoma = test system: UACC-62 melanoma
LOX IMVI melanoma = test system: LOX IMVI melanoma
SK-MEL-28 melanoma = test system: SK-MEL-28 melanoma

Row | SMILES | growth (HCT-15 colon) | growth (HT29 colon) | growth (SNB-75 CNS) | growth (SNB-19 CNS) | growth (U251 CNS) | growth (PC-3 prostate) | growth (SK-MEL-5 melanoma) | growth (UACC-62 melanoma) | growth (LOX IMVI melanoma) | growth (SK-MEL-28 melanoma)
1 | C#C[C@]1(O)CC[C@H]2[C@@H]3CC=C4c5nc(N)sc5CC[C@]4(C)[C@H]3CC[C@@]21C | 42.4% | 41.6% | -5.36% (active) | 71.6% | 38.1% | 47.5% | 60.4% | 30.3% | 55.4% | 57.1%
2 | Clc1ccc2nc(-c3ccc(-c4ccc(/C=N/NC5=NCCN5)cc4)s3)cn2c1 | -27.3% (active) | 38.8% | 83.9% | 97.1% | 97.5% | 89.4% | 93% | 102% | 97.9% | 99.5%
3 | CC1(C(=O)O)CCC(N)(C(=O)O)C1(C)C (stereo not given) | 106% | 103% | 90% | 105% | 105% | 88.8% | 107% | 107% | 109% | 109%
4 | CCN(CCO)CCC(=O)c1ccc([N+](=O)[O-])cc1 | 101% | 105% | 93.2% | 117% | 98.1% | 103% | 100% | 104% | 98.5% | 117%
5 | COc1ccc(C2NC(=O)C(C#N)c3c2sc2c(F)cccc32)cc1 (stereo not given) | 33.6% | 50.5% | 13.6% | 42.7% | 47.3% | 52.4% | 60.6% | 36.4% | 45.6% | 52.6%
6 | C[n+]1cccc(NC(=O)c2ccc3ccc4ccc(C(=O)Nc5ccc[n+](C)c5)nc4c3n2)c1 | 61.2% | 34.2% | 12.8% | 14.3% | 13% | 55.3% | 1.98% (active) | -54.4% (active) | 64.5% | 31.2%
7 | O=C(O)c1cn(C2CC2)c2cc(N3CCN(Cc4c(O)ccc5ccccc45)CC3)c(F)cc2c1=O | 5.61% (active) | -46.7% (active) | -20.8% (active) | 83.1% | 37.5% | 36.1% | 58.4% | 38.8% | 37.1% | 27.8%
8 | Cn1cc(-c2nnc(-c3cn(C)c4ncc(Br)cc34)s2)c2cc(Br)ccc21 | 98.4% | 100% | 64.3% | 94.9% | 85.2% | 90.3% | 93.1% | 86.7% | 95.8% | 95.9%
9 | Cc1ccc(NC(=S)/N=c2/n(-c3ccccc3)nc3n2CCN3C2=NCCN2)cc1 | 107% | 99.1% | 80.6% | 119% | 108% | 85.6% | 101% | 99.2% | 108% | 108%
10 | N=C(N)c1ccc(-c2ccc(-c3ccc(-c4cccs4)s3)s2)cc1F | 84.5% | 72.6% | 84.8% | 91.6% | 101% | 92.6% | 96.7% | 97.2% | 95.9% | 101%
11 | O=[N+]([O-])c1cccc(N=NNc2cccc([N+](=O)[O-])c2)c1 | 85.8% | 92.6% | 94.4% | 92% | 82.8% | 86.4% | 87.3% | 76.5% | 89.1% | 99.5%
12 | Nc1nc(Nc2ccccc2)c2ncn(Cc3ccc4c(c3)OCO4)c2n1 | 23.1% | 20.6% | 29.4% | 54.4% | 49.5% | 58.4% | 21.4% | 41.3% | 48% | 63.5%
13 | CC(C)(C)c1cc(C(=O)Nc2ccccc2C(=O)NCCN)cc(C(C)(C)C)c1 | -56.7% (active) | -41.3% (active) | 66.5% | -46.1% (active) | -57.3% (active) | 4.8% (active) | 46% | -58.3% (active) | -98.5% (active) | -84% (active)
14 | O=C1Nc2ccccc2/C1=C/C(=O)c1ccc(N2CCOCC2)cc1 | 93% | 83.4% | 90.5% | 93.9% | 81.9% | 84.6% | 101% | 83.2% | 88.9% | 107%
15 | CC1(C)CC[C@]23CC[C@]4(C)[C@H](CC[C@@H]5[C@@]6(C)C/C(=C/c7cccnc7)C(=O)C(C)(C)[C@@H]6CC[C@]54C)[C@H]2[C@H]1OC3=O | 42.7% [100 µM] | 23.2% [100 µM] | 19.8% [100 µM] | 59.6% [100 µM] | 34% [100 µM] | 29.8% [100 µM] | -44.4% [100 µM] (active) | 28.4% [100 µM] | 29.2% [100 µM] | 21.4% [100 µM]
16 | Oc1cc(Nc2ccnc3cc(Cl)ccc23)c2ncccc2c1 | 82% | 109% | 53.2% | 78.4% | 77.1% | 59.1% | 79.2% | 81.4% | 72.7% | 81.5%
17 | COc1ccc(C2CC(c3ccc4ccccc4c3)=NN2c2nc(O)c(C3=c4cc(OC)ccc4=NC3=O)s2)cc1 (stereo not given) | -29.1% (active) | -57.3% (active) | -57.1% (active) | -14.2% (active) | -92% (active) | -71.1% (active) | -93.3% (active) | -56% (active) | -77.6% (active) | -48.5% (active)
18 | CCOC(=O)c1nc2c3ccccc3ccn2c1C(=O)OC | 97% | 90.1% | 78.9% | 91.4% | 96.2% | 105% | 96.6% | 89.4% | 109% | 96.5%
19 | O=c1cc(-c2ccccc2)oc2cc(OCc3cn(Cc4ccc(F)cc4)nn3)cc(O)c12 | 94.4% [100 µM] | 100% [100 µM] | -65.9% [100 µM] (active) | -32.7% [100 µM] (active) | -16.9% [100 µM] (active) | 76% [100 µM] | 84.5% [100 µM] | 53.2% [100 µM] | 78.5% [100 µM] | 93.6% [100 µM]
20 | CC1(C)C(=O)/C(=C\c2ccco2)C[C@]2(C)[C@H]3CC=C4[C@@H]5C[C@](C)(C(=O)O)CC[C@]5(C)CC[C@@]4(C)[C@]3(C)CC[C@@H]12 | -86.4% [100 µM] (active) | -50.8% [100 µM] (active) | -82.5% [100 µM] (active) | -91.7% [100 µM] (active) | -80.8% [100 µM] (active) | -32.2% [100 µM] (active) | -72.7% [100 µM] (active) | -83.7% [100 µM] (active) | -93.6% [100 µM] (active) | -75.1% [100 µM] (active)
21 | N#CC1C(=O)NC(c2ccccc2[N+](=O)[O-])c2sc3c(F)cccc3c21 (stereo not given) | 87.8% | 85.3% | 82.6% | 70.8% | 42.6% | 80% | 75.2% | 9.47% (active) | 91.4% | 111%
22 | O=C(CCNCc1ccccc1)c1ccccc1 | 106% | 106% | 109% | 114% | 101% | 106% | 99% | 97.5% | 105% | 113%
23 | Cc1cc(N2CCCCCC2)nc(N2CCN(CC(=O)Nc3ccc4c(ccn4Cc4ccccc4)c3)CC2)n1 | 30.8% | 6.45% (active) | 69.6% | 67.3% | 39.2% | 29% | 46.9% | 49.2% | 44.1% | 51.8%
24 | Nc1nc(Cl)c2ncn(Cc3cc4c(cc3I)OCO4)c2n1 | 25.1% | 9.61% (active) | 73.5% | 61.9% | 53.5% | 39.1% | 72% | 45.7% | 11.8% | 87.7%
25 | COCc1nc2ccccc2[nH]1 | 97.7% | 104% | 95.8% | 101% | 98.3% | 104% | 99.5% | 99.1% | 99.3% | 98.8%
26 | CC1Cc2c(Cl)ncnc2N(C)c2ccccc21 (stereo not given) | 12.6% | -24.1% (active) | 82.8% | 28.4% | 19.6% | 16.3% | -75.1% (active) | 13.5% | -43.6% (active) | 20.9%
